# Data reported in PubChem BioAssay AID492993 (Johns Hopkins Ion Channel Center, 2010).
# Screen size: about 4,900 compounds; about 200 (4.1%) were called active.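 How the source made its calls: active means thallium signal drop more than 5 SD beyond the mean of the no-compound control wells, seen in both duplicate plates; inactive means the rest.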 Shown is part of a subset that was picked to be rich in actives.
# Molecular target: Inward rectifier potassium channel 2 (Mus musculus) (UniProt P35561)
# Sequence (P35561 whole entry, looked up): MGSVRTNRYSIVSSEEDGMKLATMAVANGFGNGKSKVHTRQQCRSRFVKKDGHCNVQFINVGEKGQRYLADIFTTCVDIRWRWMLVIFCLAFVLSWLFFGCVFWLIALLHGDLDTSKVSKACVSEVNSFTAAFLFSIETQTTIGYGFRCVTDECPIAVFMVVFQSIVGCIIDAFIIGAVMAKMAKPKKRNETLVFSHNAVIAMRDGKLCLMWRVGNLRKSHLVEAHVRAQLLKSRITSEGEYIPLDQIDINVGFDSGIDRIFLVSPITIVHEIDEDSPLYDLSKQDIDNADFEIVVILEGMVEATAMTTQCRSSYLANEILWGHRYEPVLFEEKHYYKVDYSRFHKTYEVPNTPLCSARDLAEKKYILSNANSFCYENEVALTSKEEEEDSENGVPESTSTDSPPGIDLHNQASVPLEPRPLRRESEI
# Assay: mouse Kir2.1 channel inhibition, confirmation, selectivity assay for KCNK9 modulator project, cell-based, HEK293, thallium flux (AID 492993);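 on inhibition: signal is fluorescence rise after thallium addition divided by baseline fluorescence; plate controls were assay buffer only for no effect and full block by chlorpromazine control for full effect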
# Settings: Kir2.1 cells, FluxOR thallium flux fluorescence, at 10 µM; active compounds read high
row,Compound,inhibition
1,CCCCCCN=C(CC)c1c(O)n(CCCC)c(=O)[nH]c1=O,inactive
2,CCOC(=O)C1SC2(C(F)(F)C(F)F)CC1(O)c1c(c(OC)c3occc3c1OC)O2 (stereo not given),inactive
3,CC(C)(C)c1ccc(CN2C(=O)CN=C(c3ccccc3)c3ccccc32)cc1,inactive
4,CCCCCCCCCCCCn1ccc(=N)cc1,75% (active)
5,CC(C)(C)c1ccc(OC(=O)N2CCCCC2)cc1,inactive
